# Nrf2 ARE act: activates Nrf2 signaling; 410,000 compounds, 0.31% hits; Potency, µM (series often up to 46.1 µM), without a hit: at the highest dose activation, hits mostly activators; AREc32 ARE-luciferase reporter (MCF7-derived line), luminescence, 24 h; also: % of control where 0% means no effect; nearly all actives have a fitted effect of over 65% in size
#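 Each well held 1000 AREc32 cells, which were incubated with compound for 24 hr at 37 deg C after overnight attachment, and ARE reporter activity was quantified by firefly luciferase luminescence.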
# A549 viability: kills or reduces viability of A549 cells in Nrf2 counter-screen | A549 ARE-Fluc cells, CellTiter-Fluor viability, 18-24 h | Potency, µM (top dose mostly 46 µM), for the others: top-dose activity change, negative = cytotoxicity, hits mostly inhibitors | 390,000 compounds, 0.16% hits | AID 504648; also: % is scaled to controls: 0 for no effect and ±100 for the full control effect
#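 A549 ARE_Fluc cells in 5% FBS OPTI-MEM were exposed to compounds in concentration-response for 18-24 h at 37 deg C. Viability was read by CellTiter-Fluor fluorescence (Ex 405/Em 525) after 30 min, before the luciferase read.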
# Nrf2 inh: blocks Nrf2 signaling. A549 ARE-Fluc reporter, luciferase luminescence, 18-24 h. Potency, µM (series often up to 46 µM), without a hit: at the highest dose activity change, negative = inhibition, usual class: inhibitors. 360,000 compounds, 2.1% hits; also: % is scaled to controls: 0 for no effect and ±100 for the full control effect; nearly all actives have a fitted effect of over 60% in size
#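 A549 ARE_Fluc cells, 5000/well, 5% FBS OPTI-MEM; compounds in dose-response, 18-24 h at 37 °C/5% CO2; CellTiter-Fluor viability read (Ex 405/Em 525), then BugLite luciferase luminescence = Nrf2 activity.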
# ELG1 repair inh: ELG1-dependent DNA repair inhibition; HEK293T ELG1-luciferase reporter, luminescence, 16 h; DNA damage induced by 5-fluorouridine; Potency, µM (titrated, usually from 46.1 µM), for inactives: at the top dose activity change, negative = inhibition, hits mostly inhibitors; 330,000 compounds, 2.3% hits; also: % is scaled to controls: 0 for no effect and ±100 for the full control effect; nearly all actives have a fitted effect of over 55% in size
#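 Cells (2,000 per well) received 5-fluorouridine plus test compound or DMSO and were incubated 16 hr at 37 °C, 5% CO2. Luciferase activity was read by luminescence 30 min after ONE-Glo addition; signal suppression marked inhibition of damage-induced ELG1 function.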
# An asterisk follows results filed as active; ? = inconclusive; · = no result shown; [ ] = dose if it differs, or a comment. Shown are actives, neighbours in structure and some others; about 3.7% of the full set was active somewhere. Calls follow the shape of the dose curve; as a rule, active = well fitted curve in the direction sought with a large enough effect; inconclusive = small, poorly fitted or top-dose-only effect, or another doubt; inactive = no such curve, though single readings can be large; an effect the other way counts as inactive or inconclusive. Potency is read from the fitted curve at half-maximal effect.
SMILES,Nrf2 ARE act,A549 viability,Nrf2 inh,ELG1 repair inh
CCCc1nc(SCc2cccnc2)c2c(=O)n(C)c(=O)n(C)c2n1,3%,-1%,-16%,16µM*
CN(C)CC(CCC(CN(C)C)C(=O)c1ccccc1)C(=O)c1ccccc1 (stereo not given),?,?,18µM*,?
CC1CCCCN1CCCNC(=O)c1ccc2c(c1)sc1nc(-c3ccc(F)cc3)cn12 (stereo not given),?,2%,12%,·
COc1ccc(OC)c(S(=O)(=O)Nc2ccc(O)c3ccccc23)c1,1%,-11%,-9%,10µM*
O=S(=O)(c1ccc2c(c1)OCCO2)N1CCN(S(=O)(=O)c2ccccc2F)CC1,·,-6%,-8%,·
CCOc1ccc(NC(=O)c2ccccc2NC(=O)c2cccnc2)cc1,0%,5%,-20%,-8%
Cc1cccc(Nc2nc(N)nc(CCl)n2)c1,14µM*,-13%,5%,?
CC(C)Cn1c(N)c(C(=O)CSc2nc3ncc(Cl)cc3[nH]2)c(=O)n(C)c1=O,4%,?,12µM*,?
Nc1cc(-c2ccncc2)c[nH]c1=O,-1%,1%,-9%,?
CNc1nc(-c2ccccn2)nnc1-c1ccccc1,3%,?,11µM*,-10%
C[C@H](CO)N1C[C@H](C)[C@@H](CN(C)S(=O)(=O)c2ccccc2)Oc2ccc(NC(=O)Nc3ccc(C(F)(F)F)cc3)cc2C1=O,0%,-17%,?,21µM*
Cc1ccc2c(c1)nnn2C1CCN(S(=O)(=O)c2ccc(C(=O)N3C(C)CCCC3C)cc2)CC1 (stereo not given),6%,?,10µM*,?
N=c1scc(-c2ccccc2)n1/N=C/c1ccco1,11µM*,-6%,3%,?
CC(Sc1nc(N)cc(=O)[nH]1)C(=O)Nc1ccc(N2CCOCC2)cc1 (stereo not given),-1%,·,·,·
CC(C)[C@H](NC(=O)c1ccc(C(C)(C)C)cc1)C(=O)N1CCN(Cc2ccc3c(c2)OCO3)CC1,2%,?,21µM*,16µM*
CCOCC(=O)Nc1ccc([N+](=O)[O-])cc1Cl,0%,5%,2%,16%
Clc1cccc(Nc2ncnc3ccc(Br)cc23)c1,?,3%,?,?
Cc1ccc2oc(C(=O)Nc3ccc(S(=O)(=O)N4CCCC(C)C4)cc3)cc(=O)c2c1 (stereo not given),0%,-11%,?,·
CCOc1ccc(S(=O)(=O)N2CCCC(C(=O)N3CCN(c4ccccc4)CC3)C2)cc1 (stereo not given),0%,-18%,23µM*,0%
Cc1cccn2c(=O)nc(SCC(=O)N3CCN(c4ccccc4)CC3)nc12,2%,7%,1%,-1%
C[n+]1c2n(c3ccccc31)N=C(c1cc(C(C)(C)C)c(O)c(C(C)(C)C)c1)CS2,-2%,?,18µM*,?
O=C(Cn1cnc2c(cnn2-c2ccccc2)c1=O)N1CCCc2ccccc21,-1%,-4%,-16%,21µM*
CCOc1ccc(N(CC(=O)Nc2ccc(C)c(Cl)c2)S(C)(=O)=O)cc1,4%,-2%,?,7%
O=C(NCc1ccccc1)c1ccc(Cn2c(=O)c3cccn3c3cccnc32)cc1,1%,6%,23%,·
CCOC(=O)c1[nH]c(C)c(C(=O)N2CCN(c3ccc(OC)cc3)CC2)c1C,0%,1%,6%,-4%
SMILES,Nrf2 ARE act,A549 viability,Nrf2 inh,ELG1 repair inh
Cc1ccccc1N(C(=O)c1snc(C(N)=O)c1N)C(C(=O)NCc1ccccc1)c1ccc(O)cc1 (stereo not given),8%,?,?,?
C=CCn1c(-c2ccc(OC)cc2)csc1=Nc1c(C)n(C)n(-c2ccccc2)c1=O,2%,-9%,·,21µM*
CCCc1nc2ccccc2c(=O)n1NC(=O)c1c(O)c2ccccc2n(C)c1=O,0%,-22%,18µM*,-15%
O=C(C1=C[C@H](C2CC2)C[C@H](OCc2ccc(CO)cc2)O1)N1CCN(Cc2ccc3c(c2)OCO3)CC1,7%,4%,-20%,6.5µM*
CCn1cc(CN(C)C(=O)CSc2nc(-c3ccco3)cc(C(F)(F)F)n2)c(C)n1,0%,-11%,?,·
COc1ccc(CCNC(=O)c2nc(-c3cccs3)no2)cc1OC,3%,-17%,21µM*,9.2µM*
Cn1c(=O)n(C)c2cc([N+](=O)[O-])c(N3CCN(C(=O)c4cccc(Cl)c4)CC3)cc21,4%,-18%,?,?
COC(=O)C1=C(COc2ccc(C=O)cc2OC)NC(=O)NC1c1cc(C)ccc1C (stereo not given),-1%,-1%,7%,-21%
Cc1ccc(NC(=O)c2oc3ccc(S(=O)(=O)N4CCC5(CC4)OCCO5)cc3c2C)cc1C,0%,-1%,?,6.5µM*
Cc1ccc2[nH]c(=O)c(CN(CCO)Cc3nnnn3Cc3ccco3)cc2c1,·,-2%,-6%,·
COC(=O)C(NC(=O)c1ccccc1Cl)(Nc1ncc(S(=O)(=O)c2ccc([N+](=O)[O-])cc2)s1)C(F)(F)F (stereo not given),22%,-26%,21µM*,-19%
CCC(=O)/C=C1\Sc2ccc(OC)cc2N1CC,3%,-2%,1%,?
Cc1ccc(/C=C2\SC(=S)N(CCC(=O)NCCCN3CCOCC3)C2=O)cc1,?,15µM*,?,-15%
CSc1nc(N2CCN(C)CC2)c2c(c1C#N)CC(C)(C)OC2,2%,-5%,?,8.2µM*
Cc1cc(C)cc(OCC(=O)Nc2ccncc2)c1,-1%,-4%,?,16µM*
CCCC[C@@H]1CNCCN1CCc1cccc2ccccc12,-5%,5%,10%,7%
COC(=O)c1c(NC(C)=O)csc1C,0%,0%,4%,15%
Nc1ncnc2c1ncn2C1O[C@H](CO)[C@@H](O)[C@@H]1O (stereo not given in full),0%,-11%,1%,3%
CCOc1ccccc1C(=O)N1CCC(n2nnc3cc(C(F)(F)F)ccc32)CC1,0%,-6%,?,21µM*
COc1ccc(N=c2scc(-c3ccc(S(=O)(=O)N4CCOCC4)cc3)n2CCCO)cc1,·,·,·,15µM*
Cc1ccc(C)c(N(CC(=O)Nc2ccccc2C(=O)NCc2ccco2)S(=O)(=O)c2ccccc2)c1,4%,13%,2%,23µM*
Cc1ccc(-c2nnc(SCC(=O)N/N=C/c3ccccc3C(=O)O)n2-c2ccc(C)cc2)cc1,0%,5%,-24%,?
Nc1cc(S(=O)(=O)Nc2ccc(Cl)cc2)ccc1N1CCOCC1,0%,-9%,16µM*,15µM*
Cn1cc(S(=O)(=O)N2CCc3ccccc32)cc1C(=O)Nc1ccc(Cl)cc1,3%,-16%,8.2µM*,-2%
CCCOc1ccc(N2C(=O)CC(N(CCc3ccc(OC)c(OC)c3)C(=S)Nc3ccccc3)C2=O)cc1 (stereo not given),4%,-4%,-19%,16µM*
O=C(NC1CCCCC1)c1ccc(S(=O)(=O)c2ccccc2Cl)c([N+](=O)[O-])c1,·,·,·,5.8µM*
CN(C(=O)Cc1ccccc1OC(=O)c1ccccc1)c1ccccc1I,·,3%,4%,·
O=C(Nc1ccc2c(c1)OCCO2)c1ccc(Br)c(S(=O)(=O)N2CCOCC2)c1,0%,-1%,-29%,?

# Assay outcomes deposited in PubChem by National Center for Advancing Translational Sciences (NCATS).
